HTR5A inv ctr – inverse agonist of human HTR5A in OPRM1-OPRD1 counter-screen; P47898; HTR5A cell line, luminescence, inverse agonism; inhibition, % at 9.3 µM; 0.083% of 340,000 active; AID 504634; in the data active = inhibition mostly above about 23%, no sharp cut-off; inactive = mostly below about 18%;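 also: 0% = cells with DMSO and 100% = no-cell wells with DMSO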
Target sequence (P47898 whole entry, looked up): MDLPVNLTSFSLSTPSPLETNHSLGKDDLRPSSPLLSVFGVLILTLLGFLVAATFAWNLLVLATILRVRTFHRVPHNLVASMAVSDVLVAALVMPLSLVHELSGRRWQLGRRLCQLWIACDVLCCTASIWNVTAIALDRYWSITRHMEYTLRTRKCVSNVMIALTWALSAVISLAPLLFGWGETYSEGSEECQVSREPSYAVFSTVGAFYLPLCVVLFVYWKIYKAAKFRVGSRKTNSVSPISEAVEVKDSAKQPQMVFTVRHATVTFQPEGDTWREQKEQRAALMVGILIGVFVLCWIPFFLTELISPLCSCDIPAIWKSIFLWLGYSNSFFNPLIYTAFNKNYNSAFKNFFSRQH
MOR-DOR ag-1 – OPRM1-OPRD1 heterodimerization agonism; AID 504326; 0.3% of 340,000 active; activation, % at 9.3 µM; cells, luminescence; P35372+P41143;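 also: 0% = vehicle-treated cells and 100% = reference agonist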
OPRM1-OPRD1 inv – inverse agonist of human OPRM1-OPRD1 heterodimerization; P35372+P41143; cell-based MOR-DOR heterodimer luminescence, inverse agonism; inhibition, % at 9.3 µM; 0.21% of 340,000 active; AID 504357; in the data active = inhibition above about 22%, passing the limit was not always enough;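 also: 0% = cells with DMSO and 100% = wells without cells with DMSO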
HTR5A ag – HTR5A agonism, opioid heterodimer counter-screen | activation, % at 9.3 µM | P47898 | 0.61% of 340,000 active | HTR5A agonist assay, luminescence, cell-based | AID 504692; in the data active = activation mostly above about 9.5%, no sharp cut-off; inactive = mostly below about 7.6%;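 also: 0% = cells with vehicle only and 100% = reference agonist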
MOR-DOR ag-2 – opioid heterodimer agonism, HTR5A counter-screen; 13% of 800 active; shares compounds with HTR5A ag; activation, % at 9.3 µM; U2OS counter-screen cells, complementation luminescence, 3 h
HTR5A ag confirm – confirmation of human HTR5A agonists; 17% of 800 active; shares compounds with HTR5A ag; activation, % at 9.3 µM; HTR5A agonist cell assay, luminescence; in the data active = activation above about 17%;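 also: 0% = cells with vehicle only and 100% = full reference agonist response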
The depositor's hits bear a star; . = no result shown. Sampled rows, rich in hits. Any-hit rate of the full collection: about 1.1%. Rule as the data show it, unless noted: active = activation above about 18%; inactive = the rest.

SMILES | HTR5A inv ctr | MOR-DOR ag-1 | OPRM1-OPRD1 inv | HTR5A ag | MOR-DOR ag-2 | HTR5A ag confirm
COc1ccc(C(=O)Nc2cccnc2)cc1S(=O)(=O)N1CCOCC1 | -43 | 0 | 0 | 16* | 1 | 1
Cc1ccc2ccccc2c1CSc1nc(N)nc2c1ncn2CC(C)C | -58 | -4 | 17 | 15* | 4 | 2
COc1cc(/C=N/Nc2nc(C)nc3c2cnn3-c2ccccc2)ccc1O | -7 | 5 | -24 | 16* | 2 | 3
O=C(c1c(F)cccc1F)N1CCCC(c2nc(-c3ccc(F)cc3)no2)C1 (stereo unspecified) | 4 | 1 | -5 | -1 | . | .
COc1ccccc1NC(=S)N1C2CCC1CC(NC(=O)NC13CC4CC(CC(C4)C1)C3)C2 (stereo unspecified) | -36 | 1 | -3 | 16* | 0 | 3
Cc1ccc(OCCn2c(CCNC(=O)C(C)C)nc3ccccc32)cc1 | -55 | -2 | 13 | 20* | 5 | 11
COc1ccc(/C=C/C(=O)NCCSCc2ccco2)cc1 | 16 | 1 | -6 | 2 | . | .
C/C(=N\NS(=O)(=O)c1ccc(Br)cc1)c1ccc2c(c1)OCO2 | 1 | 1 | -3 | 7 | . | .
CCOC(=O)c1cccc(C2=CC(=O)CC(C)(C)C2)c1 | -7 | 1 | -5 | 3 | . | .
Cc1nn(C)cc1S(=O)(=O)Nc1ncccn1 | 20 | -2 | 9 | 1 | . | .
O=C(CSc1n[nH]c(=O)n1C1CC1)Nc1ccc(F)c([N+](=O)[O-])c1 | -39 | -2 | 8 | 14* | 51* | 6
CN(c1ccc(OCC(=O)N2CCCC2)cc1)S(=O)(=O)c1ccc(Cl)cc1 | -41 | -3 | 11 | 17* | 1 | -2
O=C(/C=C/c1cccc(Cl)c1)NCc1cccs1 | -1 | -1 | 3 | -3 | . | .
O=C(CSc1nnc(Nc2ccccc2F)s1)NC1CC1 | -16 | 0 | 0 | 4 | . | .
COc1ccccc1C(=O)NC(CCSC)C(=O)NCc1ccccn1 (stereo unspecified) | 19 | -3 | 14 | -8 | . | .
Cc1ccc(C(=O)COC(=O)CNC(=O)Cc2ccccc2)cc1 | -19 | -4 | 19 | 2 | . | .
CC(C)c1ccc(-c2nnn(Cc3nc4ccccc4s3)n2)cc1 | 2 | 4 | -18 | 21* | 3 | 1
CC(C)N=C(NC#N)SCC(=O)NC(C)(C)C | -3 | -2 | 9 | 7 | . | .
CCCOC(=O)N[C@@H]1C(=O)N2C(C(=O)OCCC)=C(C)CS[C@H]12 | 18 | -2 | 12 | -2 | . | .
COc1ccc(C(=O)CNc2ccccc2CO)cc1 | 1 | -3 | 16 | 0 | . | .
O=C(NCCc1c[nH]c2ccccc12)C(=O)NCC1OCCN1S(=O)(=O)c1cc(F)ccc1F (stereo unspecified) | -6 | 1 | -4 | 34* | 1 | 45*
CCCC(=O)Nc1cc(C(=O)O)ccc1S(=O)(=O)c1ccc(Cl)cc1 | 11 | 0 | -2 | -5 | . | .
CC(C)c1c(C(=O)N/N=C/c2ccc(OCc3ccccc3)cc2)nnn1-c1nonc1N | -4 | 2 | -13 | 22* | 41* | -1
COCCCNC(=O)Cn1ccc(N)nc1=O | -4 | 2 | -12 | 3 | . | .
CCCOn1nnnc1-c1ccccc1 | -56 | 0 | -1 | 20* | 535* | 3
SMILES | HTR5A inv ctr | MOR-DOR ag-1 | OPRM1-OPRD1 inv | HTR5A ag | MOR-DOR ag-2 | HTR5A ag confirm
O=C(Cn1cc(CNC(=O)C2CCCCC2)nn1)Nc1cc(C(F)(F)F)ccc1Cl | 0 | -1 | 5 | 20* | -4 | -17
CCCCCc1ccc(S(=O)(=O)Nc2cc(C)ccn2)cc1 | -23 | -1 | 4 | 17* | -1 | 2
CC(C)CN(C(=O)c1ccc(C(F)(F)F)cc1)c1c(N)n(CC(C)C)c(=O)[nH]c1=O | 15 | -2 | 12 | -5 | . | .
O=C(NCCSCc1ccco1)c1ccc(=O)[nH]c1 | -5 | 1 | -7 | 2 | . | .
COc1ccc(CC2NCCC3(O)CCCCC23)cc1 (stereo unspecified) | -29 | 0 | 2 | -1 | . | .
COc1cc2cnc(-c3ccsc3)cc2cc1OC | -64 | -3 | 18 | 22* | 1 | 2
COc1nc(-c2ccccc2)ccc1-c1noc(-c2cccs2)n1 | -23 | -3 | 18 | 19* | 2 | -2
CC(c1ccc(O)cc1)(c1ccc(O)cc1)c1ccc(CCBr)cc1 | -53 | -1 | 6 | 15* | 7 | 3
O=C(N/N=C1\CCCc2ccccc21)c1ccccc1[N+](=O)[O-] | 3 | 3 | -20 | 15* | 2 | 15
Cc1ccc2[nH]cc(CCNS(=O)(=O)c3ccc(F)cc3)c2c1 | 3 | 0 | -1 | 3 | . | .
COc1cc([N+](=O)[O-])cc(/C=N/NC(=O)c2ccc(NC(=O)c3ccc(C)cc3)cc2)c1O | -17 | 0 | -2 | 6 | . | .
O=C1c2ccccc2C(=O)c2c1ccc1c(=O)n(C3CCCCC3)[nH]c21 | -3 | -1 | 4 | 1 | . | .
COc1ccc(C(=O)N2CCN(c3ccccc3Cl)CC2)cc1S(=O)(=O)NC1CC1 | -44 | 0 | 0 | 18* | 96* | 3
CCCCCc1ccc(C(=O)CCCC)c(=S)[nH]1 | -130 | -2 | 7 | 29* | 6 | 13
COc1ccccc1CNC(=O)CN(C)CC(=O)Nc1cccc(F)c1 | -5 | -2 | 11 | 4 | . | .
COc1ccc(-n2c(N)c(C(=O)NCC3CCCO3)sc2=S)cc1 (stereo unspecified) | -24 | 3 | -14 | 5 | . | .
O=C(N/C(=C/c1ccc(F)cc1)C(=O)N1CCCC1)c1ccccc1 | -8 | -3 | 17 | 3 | . | .
CC1Cc2ccccc2N1C(=O)COC(=O)c1ccc(Cl)c(S(=O)(=O)N2CCOCC2)c1 (stereo unspecified) | -89 | 1 | -3 | 24* | 3 | -1
O=C(NC1CCCCC1)c1cc2ccccc2cc1O | -47 | 8 | -42 | 17* | 3 | 2
COc1ccc(/C=N/NC(=O)CCn2c3ccccc3c3ccccc32)cc1O | 9 | 0 | -2 | 8 | . | .
COc1ccc(NC(=O)CN(C)C(=O)C2CC(=O)N(c3cccc4ccccc34)C2)cc1 (stereo unspecified) | -40 | 1 | -3 | 16* | 0 | -2
COc1cccc(N2CCN(Cc3ccco3)CC2)c1 | -43 | -1 | 7 | 15* | 1 | -6
COc1ccc(NS(=O)(=O)c2ccc(F)c(Cl)c2)cn1 | -5 | 1 | -4 | -3 | . | .
CN(Cc1cccc(Cl)c1Cl)C(=O)c1cccc(S(=O)(=O)N2CCN(Cc3ccccc3)CC2)c1 | -3 | 0 | -2 | 8 | . | .

Screening data deposited in PubChem by The Scripps Research Institute Molecular Screening Center.
